According to PubChem BioAssay (Tox21):
Results filed as inconclusive are left out. The source made the active and inactive calls. Unless noted, calls follow the shape of the dose curve; as a rule, active = well fitted curve in the direction sought with a large enough effect in the repeat runs; inconclusive = weak or mixed curves; inactive = no such curve, though single readings can be large; an effect the other way counts as inactive or inconclusive.

Experiments:
[1] = target: Thyrotropin receptor (Homo sapiens) (UniProt P16473); assay: qHTS assay to identify small molecule agonists of the thyroid stimulating hormone receptor (TSHR) signaling pathway (AID 1224843; calls by dose curve; also: nearly all actives have a fitted effect of over 45% in size)
Method in brief: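 Agonist-mode screen: TSHR HEK293 cells received test chemicals for half an hour at room temperature, then HTRF cAMP detection reagents for one hour prior to fluorescence measurement. Each chemical ran as a 15-concentration series, triplicated.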

[2] = qHTS assay to identify small molecule agonists of the hypoxia (HIF-1) signaling pathway - cell viability counter screen (AID 1224844; calls by dose curve; also: nearly all actives have a fitted effect of over 50% in size)
Method in brief: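 HRE-bla ME-180; 0.5% dFBS; cpd 17 h, 37C, 5% CO2; CellTiter-Glo lum., 30 min RT, post-FRET read, same wells.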

[3] = qHTS assay to identify small molecule agonists of H2AX (AID 1224845; active = well fitted activation curve with a large enough effect in the signal ratio in the repeat runs, not every such curve was filed as active; the % refers to the signal ratio)
Method in brief: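 Wild-type CHO-K1 cells, plated overnight, exposed 3hr at 37C to 15 concentrations (0.76% DMSO final). Lysed, then HTRF anti-pH2AX (S139) cryptate and anti-H2AX-d2 antibodies, 24 hr room temperature; 665/620 nm emission read.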

[4] = qHTS assay to identify small molecule agonists of the hypoxia (HIF-1) signaling pathway (AID 1224846; active = well fitted activation curve with a large enough effect in the signal ratio in the repeat runs, not every such curve was filed as active; the % refers to the signal ratio)
Method in brief: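 Reporter induction in HRE-bla ME-180 cells is taken as agonism: cells sit 5 hrs after plating, receive compounds or DMSO only, incubate 17 hrs at 37C under 5% CO2, and are loaded with CCF4-AM for beta-lactamase FRET measurement.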

[5] = qHTS assay to identify small molecule agonists of H2AX - cell viability counter screen (AID 1224847; calls by dose curve; also: top concentration of the series differs between compounds; nearly all actives have a fitted effect of over 30% in size)
Method in brief: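 Compounds tested at 15 concentrations were incubated 3 hr at 37C with wild-type CHO-K1 cells; cellular ATP-based luminescence (CellTiter-Glo) indicated viability.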

[6] = qHTS assay to identify small molecule antagonists of the estrogen related receptor (ERR) signaling pathway from Tox21 library (AID 1224848); also: nearly all actives have a fitted effect of over 50% in size
Method in brief: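 Quantitative high-throughput format: ERR reporter cells (2,000/well) pre-incubated 6 h, treated 18 h at 37 C with compounds in DMSO alongside positive and negative controls, then read by ONE-Glo luminescence.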

[7] = qHTS assay to identify small molecule agonists of the estrogen related receptor (ERR) signaling pathway from Tox21 library (AID 1224849; calls by dose curve; also: nearly all actives have a fitted effect of over 15% in size); details: ERR reporter cell line, ONE-Glo luciferase, 18 h; at 92.4 µM (top of the series) unless noted
Method in brief: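 Tox21 compounds tested for ERR agonism in an NTP reporter cell line: 18 h treatment at 37 C, then ONE-Glo luminescence.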

[8] = qHTS RealTime-Glo MT Cell Viability Assay in HepG2 cells - 24 hour (AID 1224867); also: nearly all actives have a fitted effect of over 50% in size
Method in brief: (§1)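 Viability was tracked continuously by NanoLuc luminescence from prosubstrate reduced by living HepG2 cells, at successive time points over 40 h of compound exposure. Cells with reagent were preincubated 5 h at 37 °C before compound addition.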

[9] = qHTS RealTime-Glo MT Cell Viability Assay in HEK293 cells - 32 hour (AID 1224868); also: top concentration of the series differs between compounds; nearly all actives have a fitted effect of over 50% in size
Method in brief: (§2)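 Viability tracked continuously by luminescence as live cells reduce a prosubstrate for NanoLuc; HEK293 cells preincubated 5 h, compound-treated at 37 C, and read at 0, 8, 16, 24, 32 and 40 h.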

[10] = A CellTox Green Cytotoxicity Assay to monitor cytotoxicity in HEK293 cells - 0 hour (AID 1224869); also: nearly all actives have a fitted effect of over 50% in size
Method in brief: (§3)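 Tox21 screen in HEK293: membrane-impermeant cyanine dye fluoresces on binding dead-cell DNA; compound pinned 5 h post-seeding, plates held at 37 C, signal read repeatedly through 40 h.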

[11] = qHTS RealTime-Glo MT Cell Viability Assay in HepG2 cells - 40 hour (AID 1224870); also: nearly all actives have a fitted effect of over 50% in size
Method in brief: (§4)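 HepG2 cells (600/well) mixed with RealTime-Glo MT reagent, settled 5 h at 37 C/5% CO2 before compound addition. Nonlytic NanoLuc luminescence from viable-cell prosubstrate reduction read repeatedly during 40 h treatment at 37 C.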

[12] = A CellTox Green Cytotoxicity Assay to monitor cytotoxicity in HEK293 cells - 40 hour (AID 1224871); also: nearly all actives have a fitted effect of over 45% in size
Method in brief: as §3

[13] = qHTS RealTime-Glo MT Cell Viability Assay in HEK293 cells - 16 hour (AID 1224872)
Method in brief: as §2

[14] = qHTS RealTime-Glo MT Cell Viability Assay in HepG2 cells - 8 hour (AID 1224873); also: nearly all actives have a fitted effect of over 55% in size
Method in brief: as §4

[15] = qHTS RealTime-Glo MT Cell Viability Assay in HEK293 cells - 40 hour (AID 1224874); details: RealTime-Glo luminescence; max response: stronger effect = lower value; also: nearly all actives have a fitted effect of over 50% in size
Method in brief: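 HEK293 + NanoLuc + prosubstrate, 600 cells/well; 5 h, 37 C/5% CO2; compound 23 nL in DMSO by pintool; 37 C; luminescence read at 0, 8, 16, 24, 32 and 40 h time points.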

[16] = A CellTox Green Cytotoxicity Assay to monitor cytotoxicity in HEK293 cells - 24 hour (AID 1224875); also: nearly all actives have a fitted effect of over 45% in size
Method in brief: as §3

[17] = A CellTox Green Cytotoxicity Assay to monitor cytotoxicity in HepG2 cells - 16 hour (AID 1224876); also: nearly all actives have a fitted effect of over 45% in size
Method in brief: (§5)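 Measurements at 0, 8, 16, 24, 32 and 40 h of treatment captured CellTox Green fluorescence in HepG2 cells that had been co-plated with reagent and preincubated 5 h at 37 C/5% CO2.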

[18] = qHTS RealTime-Glo MT Cell Viability Assay in HepG2 cells - 32 hour (AID 1224877); also: nearly all actives have a fitted effect of over 55% in size
Method in brief: as §1

[19] = A CellTox Green Cytotoxicity Assay to monitor cytotoxicity in HepG2 cells - 24 hour (AID 1224878); also: nearly all actives have a fitted effect of over 45% in size
Method in brief: as §5

[20] = A CellTox Green Cytotoxicity Assay to monitor cytotoxicity in HepG2 cells - 40 hour (AID 1224879); also: nearly all actives have a fitted effect of over 40% in size
Method in brief: as §5
% is scaled to controls: 0 for no effect and ±100 for the full control effect.

Thyrotropin receptor (Homo sapiens), sequence (P16473 whole entry, looked up): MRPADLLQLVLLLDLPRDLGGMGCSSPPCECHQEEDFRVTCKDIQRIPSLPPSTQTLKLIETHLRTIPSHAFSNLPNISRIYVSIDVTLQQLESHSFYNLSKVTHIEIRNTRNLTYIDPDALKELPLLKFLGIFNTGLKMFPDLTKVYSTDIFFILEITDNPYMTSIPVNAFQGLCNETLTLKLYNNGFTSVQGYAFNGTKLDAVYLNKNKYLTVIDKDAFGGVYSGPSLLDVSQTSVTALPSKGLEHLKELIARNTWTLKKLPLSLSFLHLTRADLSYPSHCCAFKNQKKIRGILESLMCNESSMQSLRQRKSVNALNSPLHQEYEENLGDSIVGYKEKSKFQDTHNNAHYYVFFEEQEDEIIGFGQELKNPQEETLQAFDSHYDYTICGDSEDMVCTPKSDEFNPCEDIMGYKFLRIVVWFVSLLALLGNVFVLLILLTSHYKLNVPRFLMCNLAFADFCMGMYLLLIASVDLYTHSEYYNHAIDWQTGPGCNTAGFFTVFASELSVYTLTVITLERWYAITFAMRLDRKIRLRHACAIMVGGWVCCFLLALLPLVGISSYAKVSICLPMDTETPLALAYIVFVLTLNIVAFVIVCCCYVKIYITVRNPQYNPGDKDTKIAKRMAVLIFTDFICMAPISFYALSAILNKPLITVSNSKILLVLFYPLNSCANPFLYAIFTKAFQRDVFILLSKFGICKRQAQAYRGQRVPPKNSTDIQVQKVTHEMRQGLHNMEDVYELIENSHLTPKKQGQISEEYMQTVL

O=C1C=CC(=O)O1
inactive: Potency [1] | Potency [2] | Potency [3] | outcome [4] | Potency [5] | Potency [6] | activity change, positive = activation [7] 7.02% | Potency [8] | Potency [9] | Potency [10] | Potency [11] | Potency [12] | Potency [13] | outcome [14] | max response [15] 12.6% | Potency [16] | Potency [17] | Potency [18] | Potency [19] | Potency [20]

CCCC(CCC)(C(=O)OCC)C(=O)OCC
inactive: Potency [1] | Potency [2] | Potency [3] | outcome [4] | Potency [5] | Potency [8] | Potency [9] | Potency [10] | Potency [11] | Potency [12] | Potency [13] | outcome [14] | max response [15] 0.553% | Potency [16] | Potency [17] | Potency [18] | Potency [19] | Potency [20]

NC(=O)NS(=O)(=O)c1ccc(Cl)cc1
inactive: Potency [1] | Potency [2] | Potency [3] | outcome [4] | Potency [5] | Potency [8] | Potency [9] | Potency [10] | Potency [11] | Potency [12] | Potency [13] | max response [15] 0.44% | Potency [16] | Potency [17] | Potency [18] | Potency [19] | Potency [20]

CC(C)C(=O)OCC(C)(C)C(O)C(C)C (stereo not drawn)
inactive: Potency [1] | Potency [2] | Potency [3] | outcome [4] | Potency [5] | Potency [8] | Potency [9] | Potency [10] | Potency [11] | Potency [12] | Potency [13] | max response [15] 8.54% | Potency [16] | Potency [17] | Potency [18] | Potency [19] | Potency [20]

CCCCCCCCCCCCCCCCOP(=O)([O-])OCC[N+](C)(C)C
inactive: Potency [1] | Potency [2] | Potency [3] | outcome [4] | Potency [5] | Potency [6] | Potency [8] | Potency [9] | Potency [10] | Potency [11] | Potency [12] | Potency [13] | outcome [14] | max response [15] -6.12% | Potency [16] | Potency [18]

CCCOCCC
inactive: Potency [1] | Potency [2] | Potency [3] | outcome [4] | Potency [5] | Potency [8] | Potency [9] | Potency [10] | Potency [11] | Potency [12] | Potency [13] | outcome [14] | max response [15] 23.9% | Potency [16] | Potency [17] | Potency [18] | Potency [19] | Potency [20]

CC1=CC(=O)CC(C)(C)C1=O
inactive: Potency [1] | Potency [2] | Potency [3] | outcome [4] | Potency [5] | Potency [8] | Potency [9] | Potency [10] | Potency [11] | Potency [12] | Potency [13] | outcome [14] | max response [15] -4.9% | Potency [16] | Potency [17] | Potency [18] | Potency [20]
